Screening data deposited in PubChem by The Scripps Research Institute Molecular Screening Center.
hgDAF-12 ag: hgDAF-12 agonism, primary luciferase screen; hit rate 1.8% among 370,000; activation, % at 6.8 µM; HEK293 GAL4-hgDAF12 UAS-luciferase reporter, agonist luminescence; normalized to butyrate control;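 active = activation above a cutoff set at the mean of all screened compounds plus 3 SD, cut at about 10% in these data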;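 note: 0% = DMSO wells and 100% = sodium butyrate wells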
ssDAF12 agonist: activates DAF-12 receptor from parasite S. stercoralis; HEK293 ssDAF-12/GRIP1 lit1-tk-luc reporter, luminescence; % of 3 µM dafachronic acid response; activation, % at 6.8 µM; hit rate 1% among 370,000;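 active = activation above the mean over all tested compounds plus 3 SD, cut at about 0.9% in these data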;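 note: 0% = DMSO-only wells and 100% = 3 µM delta7-dafachronic acid wells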
DAX1 inh-1: NR0B1 (DAX1) inhibition; P51843; hit rate 0.99% among 340,000; inhibition, % at 6.75 µM; HEK293 Gal4-DAX1 luciferase reporter, luminescence; AID 504766;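 active = inhibition above the mean over all tested compounds plus 3 SD, cut at about 4.2% in these data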;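 note: 0% = DAX1-transfected cells with DMSO and 100% = empty-vector control cells with DMSO; inhibition shows as a rise in luminescence from relieved DAX1 repression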
Target sequence (P51843 207-470 limits assumed): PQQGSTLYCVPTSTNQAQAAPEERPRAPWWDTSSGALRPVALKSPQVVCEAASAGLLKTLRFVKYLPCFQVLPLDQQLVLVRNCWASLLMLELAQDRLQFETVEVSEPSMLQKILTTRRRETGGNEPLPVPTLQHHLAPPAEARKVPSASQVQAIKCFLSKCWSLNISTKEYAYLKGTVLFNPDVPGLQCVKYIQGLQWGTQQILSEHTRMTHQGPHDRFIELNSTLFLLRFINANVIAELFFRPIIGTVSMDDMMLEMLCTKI
DAX1 inh-2: inhibitors of DAX1 repression of SF-1 activated StAR promoter; HEK293T StAR-luciferase reporter, SF-1/DAX-1 repression relief; inhibition, % at 6.8 µM; AID 652010; hit rate 1.1% among 370,000;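 active = inhibition above the mean over all tested compounds plus 3 SD, cut at about 3.6% in these data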;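 note: 0% = DAX-1 cells with DMSO and 100% = cells lacking DAX-1 with DMSO; higher inhibition means more luminescence from relief of DAX-1 repression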
hcDAF12 agonist: H. contortus DAF-12 activation, primary screen; HEK293 hcDAF-12 lit1-tk-luc reporter, luminescence; 0% DMSO, 100% Δ7-dafachronic acid; hit rate 1.4% among 370,000; activation, % at 6.8 µM; AID 652067;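 active = activation above the mean of all tested compounds plus 3 SD, cut at about 5.5% in these data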;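 note: 100% = response to 3 µM Δ7-dafachronic acid high control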
LXRb hcDAF ctr: counter-screen for hcDAF-12 agonists: agonists of human LXR-beta. shares compounds with hcDAF12 agonist. HEK293 Gal4-LXR tk-luc reporter, luminescence, 24 h; normalized: DMSO 0%, positive control 100%. activation, % at 6.8 µM. 3,400 tested, under 10 active;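 active = mean percent activation of the reporter above a cutoff set as the average over tested compounds plus their standard deviation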
Target sequence (P55055 whole entry, looked up, the tested form may be a part): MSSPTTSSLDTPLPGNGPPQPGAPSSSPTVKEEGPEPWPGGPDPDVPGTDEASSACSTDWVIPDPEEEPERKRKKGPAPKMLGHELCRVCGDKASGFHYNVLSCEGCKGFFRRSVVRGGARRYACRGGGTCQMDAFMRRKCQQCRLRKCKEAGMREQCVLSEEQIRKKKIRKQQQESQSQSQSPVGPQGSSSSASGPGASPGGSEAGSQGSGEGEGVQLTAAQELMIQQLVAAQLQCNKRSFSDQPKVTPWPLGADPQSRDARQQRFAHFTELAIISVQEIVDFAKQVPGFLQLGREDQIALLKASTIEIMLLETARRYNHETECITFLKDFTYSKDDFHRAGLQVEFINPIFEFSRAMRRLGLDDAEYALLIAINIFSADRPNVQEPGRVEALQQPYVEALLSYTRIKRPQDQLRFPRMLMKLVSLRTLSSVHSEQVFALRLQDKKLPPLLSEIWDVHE
hcDAF12 ag: hcDAF-12 agonism, confirmation assay. shares compounds with hcDAF12 agonist. HEK293 hcDAF-12 lit1-tk-luc reporter, luminescence; % of Δ7-dafachronic acid response. activation, % at 6.8 µM. hit rate 61% among 3,400. AID 743032;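 active = mean activation across triplicate tests above the threshold derived from the earlier primary screen, cut at about 5.5% in these data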;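 note: 0% = DMSO only wells and 100% = 3 µM Δ7-dafachronic acid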
hgDAF12 ag: hgDAF-12 agonism, confirmation assay; HEK293 GAL4-hgDAF12 luciferase reporter, agonist mode; percent of butyrate response; activation, % at 6.8 µM; shares compounds with hgDAF-12 ag; AID 743050; hit rate 80% among 3,300;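 active = mean activation over triplicate wells above the hit cutoff derived from the earlier primary screen, cut at about 11% in these data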;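 note: 0% = DMSO low control and 100% = 2 mM sodium butyrate high control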
LXRb DAF12 ctr: LXR-beta agonism as DAF-12 counter-screen. HEK293 Gal4-LXR luciferase reporter, 24 h. shares compounds with hgDAF-12 ag. AID 743051. 3,300 tested, under 10 active. activation, % at 6.8 µM;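 active = mean activation of the triplicate above a set limit carried over from the primary screen, none filed active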
* = called active by the depositor; . = no result given; ! = not confirmed by another sample. An excerpt weighted towards active compounds, which were near 4.1% of everything screened.

SMILES | hgDAF-12 ag | ssDAF12 agonist | DAX1 inh-1 | DAX1 inh-2 | hcDAF12 agonist | LXRb hcDAF ctr | hcDAF12 ag | hgDAF12 ag | LXRb DAF12 ctr
COc1ccc(-c2cn3ccccc3n2)cc1OC | 11* | 3.1* | 2 | 2 | 13* | 1 | 13* | . | .
Cc1ccc(C(=O)NCCCc2ccccc2)c(Cl)c1 | 15* | 0 | 5.1* | 2 | 6.5* | . | . | 11* | 0
CS(=O)(=O)N1N=C(c2ccc(Br)cc2)CC1c1cccs1 (centres undefined) | 14* | -1 | 2 | 0 | 3 | . | . | 10 | 1
COc1ccc(-c2noc(CCC(=O)N3CCN(c4cccc(OC)c4)CC3)n2)cc1 | 0 | -1 | -2 | -2 | -3 | . | . | . | .
NS(=O)(=O)c1cccc(NC(=O)COC(=O)Cn2cc(C(F)(F)F)ccc2=O)c1 | -1 | -2 | 1 | 0 | 1 | . | . | . | .
Fc1ccc(-n2nnc(-c3cccnc3Cl)n2)cc1 | 17* | 0 | 4.4* | 3 | 7.2* | 1 | 6 | 17* | 1
CCOC(=O)CC1C(=O)NCCN1C1CCCC1 (centres undefined) | -3 | -2 | 0 | 1 | 0 | . | . | . | .
CC(C)CC1NC(=S)N(C2CCCCC2)C1=O (centres undefined) | 0 | 0 | 1 | -1 | 1 | . | . | . | .
COc1cccc(NC(=O)[C@@H]2CCC(=O)N2C2OC(=O)c3ccccc32)c1 (some centres undefined) | 5 | -1 | 1 | 0 | 2 | . | . | . | .
C=CCN1C(=O)[C@H](CC(=O)N2CCC(c3ccccc3)CC2)[C@@]2(C(=O)OCC)CCCC=C12 | 1 | -1 | . | -2 | -3 | . | . | . | .
O=C(Nc1ccc2[nH]ccc2c1)c1ccc(F)cc1 | 16* | 1.5* | -3 | 3 | 8.2* | 2 | 5.9* | 20* | 1
O=C(Nc1nc2ccc(Cl)cc2s1)c1ccco1 | 16* | 0 | 1 | 4 | 7.4* | 1 | 6.6* | 17* | 1
Cc1cc(C)c[n+](C2=C([O-])c3ccccc3C(=O)/C2=N\S(=O)(=O)c2cccs2)c1 | -6 | -1 | -1 | -1 | 0 | . | . | . | .
CC12CCC(C(=O)N3CCOCC3)([C@H](Br)C1=O)C2(C)C (some centres undefined) | 0 | -1 | . | 1 | 0 | . | . | . | .
C[n+]1c2cc(N)ccc2cc2ccc(N)cc21 | 13*! | 0 | -1 | -3 | 6.6* | 1 | 11* | 8 | 1
CCCCN(C)C(=O)c1cc2cc3ccc(OC)cc3nc2s1 | 17* | 0 | -1 | 3 | 7.0* | 1 | 7.1* | 16* | 1
O=C(Nc1ccccc1)Nc1c(-c2ccc(F)cc2)nc2ncccn12 | -2 | 0 | . | -1 | -3 | . | . | . | .
Cc1ccc(NC(=O)c2cccc3cccnc23)cc1 | 17* | 2.7* | 4 | 2 | 8.8* | 1 | 10* | 19* | 1
COc1ccc2cc(C3=CC(=O)CCC3)ccc2c1 | 16* | 0 | 4 | 2 | 6.2* | . | . | 16* | 1
CCOC(=O)/C(=N\Nc1ncnc2ccccc12)c1ccc(OC)cc1 | 18* | 2.4* | 1 | 3 | 17* | 2 | 11* | 17* | 1
CC1CCCCN1C(=O)c1cc(-c2ccc(Cl)c(Cl)c2)on1 (centres undefined) | 7 | -1 | 1 | 0 | -1 | . | . | . | .
O=c1c(-c2cc3ccccc3o2)[n+]([O-])c2ccccc2n1OCc1ccccn1 | 18* | 2.2* | 4 | 4.3* | 15* | 1 | 9.7* | 21* | 1
CCN1CCCCC(NC(C)=O)C1=O (centres undefined) | 0 | -1 | . | -1 | -3 | . | . | . | .
CCOc1ccccc1CNCCO | -2 | -1 | 1 | 0 | 0 | . | . | . | .
Cc1cc(N(C)C)cc(C)c1N=Nc1cc[n+]([O-])cc1 | 1 | -1 | 2 | -1 | -1 | . | . | . | .
SMILES | hgDAF-12 ag | ssDAF12 agonist | DAX1 inh-1 | DAX1 inh-2 | hcDAF12 agonist | LXRb hcDAF ctr | hcDAF12 ag | hgDAF12 ag | LXRb DAF12 ctr
CCOc1c(Br)cc(C(=O)Nc2cccc(S(=O)(=O)N3CCOCC3)c2)cc1OC | -1 | -2 | -1 | -2 | -2 | . | . | . | .
Cc1ccc(S(=O)(=O)Nc2ccccc2[N+](=O)[O-])cc1 | 28* | -1 | . | -2 | -1 | . | . | 1 | 0
Cc1[nH]n(-c2ccccc2)c(=O)c1N=Nc1cccc(C(=O)O)c1 | 14* | 2.2* | -3 | 3 | 8.9* | 1 | 12* | 15* | 1
COc1ccc(C)c(NC(=O)NCCc2cnc[nH]2)c1 | -2 | -1 | 0 | 0 | -1 | . | . | . | .
Cc1nn(CC(=O)NC2CCCC2)c(C)c1[N+](=O)[O-] | 0 | -1 | 2 | 0 | -1 | . | . | . | .
Cn1cc(C2N3CC4(C)CN2CC(C)(C3)C4=O)c2ccccc21 (centres undefined) | 16* | -1 | 2 | -1 | -1 | . | . | 1 | 0
O=C(COc1ccccc1)N1CCc2ccccc21 | 14* | -1 | 1 | 1 | 8.5* | 1 | 6.4* | 12* | 1
COc1ccccc1NS(=O)(=O)c1ccc(C)c(NC(=O)c2ccc(S(=O)(=O)N3CCCCCC3)cc2)c1 | -7 | -2 | -4 | -2 | -4 | . | . | . | .
CCOc1ccc(-n2c(SCC(=O)Nc3cccc4ccccc34)nnc2-c2ccco2)cc1 | -1 | -2 | . | -3 | -1 | . | . | . | .
CC(C)(C)c1ccc(C(=O)NCC(=O)OCC(=O)N2CCN(S(=O)(=O)c3ccc(Cl)cc3)CC2)cc1 | 3 | 0 | 1 | 2 | 15* | 0 | 3 | . | .
Cc1noc(/C=C/N(C)C)c1S(=O)(=O)N(C)Cc1ccc(F)cc1 | 1 | -1 | -1 | 0 | -1 | . | . | . | .
Cc1[nH]c2ccccc2c1N=Nc1cccc(C(=O)O)c1 | 14* | 2.9* | 2 | 4.2* | 12* | 1 | 7.6* | 19* | 1
Cc1ccccc1N1CC(=O)N(c2ccccc2C)CC1=O | -2 | -1 | 2 | 0 | -2 | . | . | . | .
Brc1ccc(-n2cnc(-c3ccccc3)c2)cc1 | 20* | 0 | 5.4* | 3 | 7.2* | 1 | 3 | 20* | 1
CCn1c2ccc(F)cc2c2nc3ccccc3nc21 | 2 | -1 | 0 | 0 | 1 | . | . | . | .
CN1CCN(c2ccc(-c3csc(N4CCC(C(N)=O)CC4)n3)cc2)CC1 | -5 | -2 | . | . | -4 | . | . | . | .
